These results are taken from PubChem BioAssay.

Broadly, the inhibition is the relative decrease from the control value, in per cent.

Experiment [1] is described as follows: endothelial E-selectin expression blockers – imaging, HUVEC, immunofluorescence, MLSMR starter and 10KST1 sets, primary screen (AID 487;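 active = visually confirmed hit in the image check and inhibition above 20%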;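 as to inhibition: signal is fraction of cell area covered by stained E-selectin grains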;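 as to nuclei count: 100% = median nuclei count of all wells on the same plate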). As to conditions: HUVEC TNFalpha-induced E-selectin immunofluorescence imaging, at 2 µM; inhibition: stronger effect = higher value; nuclei count: measured here: cell number, toxicity.
The nature of experiment [2]: Primary imaging screen for DUSP6 inhibitors that restore phospho-Erk in transfected HeLa cells, chemical complementation (AID 609;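 active = compounds giving at least 50% inhibition in the cell-based MKP-3 phosphatase rescue imaging test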;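 as to inhibition: phospho-Erk level distribution per well compared with pooled transfected vehicle control wells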). The note with it: HeLa MKP-3 transfected, phospho-Erk imaging KS statistic, at 10 µM, cells stimulated with TPA for 15 min.
Experiment [3] has as its target Dual specificity protein phosphatase 6 (Homo sapiens) (UniProt Q16828). The description is as above. The note with it: HeLa MKP-3 transfected, phospho-Erk imaging KS statistic; at 10 µM; stronger effect = higher value; cells stimulated with TPA for 15 min.
Experiment [4] has as its target Voltage-gated potassium channel subunit beta-2 (Rattus norvegicus) (UniProt P62483). As to the kind of experiment: inhibitors of rat Kvbeta2 reductase activity – biochemical, NADPH fluorescence, primary screen (AID 622;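 active = fluorescence slope higher than the sample average by over 3 SD, cut at about -0.22 in these data, passing the limit was not always enough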;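 also: slope of raw intensity against log time taken from 70 to 1610 s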). The note with it: recombinant KvBeta, 4-cyanobenzaldehyde reduction, at 10 µM, stronger effect = higher value.
For experiment [5] the target is unchanged. The experiment in a line: enhancers of rat Kvbeta2 NADPH turnover – biochemical, NADPH fluorescence, primary screen (AID 623).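 Also: fluorescence intensity change per second fitted from 20 to 320 s.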 The note with it: Recombinant KvBeta, NADPH fluorescence decrease slope, 10 min; at 10 µM; stronger effect = lower value.
Experiment [6] deals with Alpha-2C adrenergic receptor (Homo sapiens) (UniProt P18825). As to the kind of experiment: compounds altering alpha2C-coupled GIRK flux – cell-based, HEK293 alpha2C/GIRK1/2, thallium flux, primary screen (AID 624;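 active = fluorescence slope after compound addition differing from the mean of all screened samples at 99.7% confidence, in either direction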;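 also: slope of fluorescence ratio to pre-addition baseline per second over 15 to 24 s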). As to conditions: thallium flux BTC fluorescence, at 10 µM, actives lie on both sides.
Sequence of Alpha-2C adrenergic receptor (Homo sapiens) (P18825 whole entry, looked up): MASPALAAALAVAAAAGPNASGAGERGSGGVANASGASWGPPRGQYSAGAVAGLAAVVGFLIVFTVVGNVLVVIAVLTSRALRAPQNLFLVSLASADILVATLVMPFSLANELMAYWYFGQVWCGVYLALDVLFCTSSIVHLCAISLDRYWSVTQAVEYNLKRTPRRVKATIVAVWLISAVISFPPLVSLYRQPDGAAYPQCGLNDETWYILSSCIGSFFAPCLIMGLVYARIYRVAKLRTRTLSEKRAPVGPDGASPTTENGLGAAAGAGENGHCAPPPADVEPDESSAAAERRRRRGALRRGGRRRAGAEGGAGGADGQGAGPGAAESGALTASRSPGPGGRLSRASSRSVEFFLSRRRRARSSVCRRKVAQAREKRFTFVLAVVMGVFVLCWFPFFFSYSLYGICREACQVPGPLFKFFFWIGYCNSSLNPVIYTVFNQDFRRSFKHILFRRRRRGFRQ
Experiment [7] can be described thus: blockers of RIG-like receptor reporter activation – cell-based, Sendai virus stimulus, luciferase, 10K MLSCN set, TLR/RLR signaling modifier project, primary screen (AID 602276;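 active = inhibition at or above 50% at 10 µM; inactive = inhibition below 50%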;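 also: firefly luciferase from ISG56 promoter only with Renilla not read in this screen; 0% = Sendai virus plus DMSO and 100% = medium plus DMSO without virus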). As to conditions: HEK293 RL24 IRF3 luciferase reporter, at 10 µM, stronger effect = higher value.
The nature of experiment [8]: TLR3 IRF3 reporter activation blockers – cell-based, poly I:C stimulus, luciferase, 10K MLSCN set, primary screen (AID 602277;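 active = inhibition of the reporter signal at or above 50%; inactive = inhibition below 50%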). As to conditions: HEK293-TLR3 RL24 IRF3 luciferase reporter, at 10 µM, stronger effect = higher value. A general note: In a reporter assay the amount or activity of a reporter protein is the signal.
Experiment [9] concerns the target Muscarinic acetylcholine receptor M4 (Homo sapiens) (UniProt P08173). As to the kind of experiment: M4-linked GIRK flux change, two-sided – cell-based, HEK293 M4/GIRK, thallium flux, BTC-AM, M4 allosteric agonist project, primary screen (AID 625;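 active = fluorescence slope after compound addition differing from the mean of all tested samples at 99.7% confidence, mostly higher but some lower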;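 also: thallium influx through GIRK channels coupled to M4 in HEK293 cells with BTC-AM dye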). As to conditions: at 10 µM, actives lie on both sides.
A short description of experiment [10]: inhibitors of larval lipid processing in zebrafish, primary screen, whole organism, PED6 fluorescence, gall bladder and intestine (AID 686;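 active = a full or partial loss of lipid-probe fluorescence in the fish gall bladder, intestine or both, judged by eye; inactive = no fluorescence loss, or compound toxic to the fish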;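 also: larvae 5 to 7 days old with five fish per well; signal comes from phospholipase A2 cleavage of quenched PED6 carried via bile; overnight exposure to compound and PED6 before scoring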). The note with it: Zebrafish larvae PED6 lipid processing, fluorescence scoring; screened at 20 µM (by protocol).
Experiment [11] in a line: loss of swimming-algae plug formation – whole organism, Chlamydomonas reinhardtii, WT vs cilia-less mutant, absorbance, 96-well, primary screen (AID 463189;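 active = inhibition at or above 50% relative to wild type and mutant plate controls; inactive = inhibition below 50%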;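 also: 0% = wild type cc124 cells in DMSO and 100% = ciliumless bld1 mutant cells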). The note with it: Chlamydomonas reinhardtii gravitaxis, OD600 absorbance, 2 days; at 10 µM; stronger effect = higher value.
Experiment [12] in a line: reduction of polyQ htt aggregates in cells – imaging, exon1htt(103Q)mCFP cells, high-content imaging, primary screen (AID 483;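 active = visual image review flags a hit and inhibition of aggregation exceeds 20%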;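 also: compound exposure lasted 3 days before fixation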;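 as to nuclei count: percent of the per-plate median nuclei count of sample wells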). As to conditions: exon1htt(103Q)mCFP cell line, aggregate imaging, at 2 µM; inhibition of aggregation: stronger effect = higher value; nuclei count: measured here: cell count, toxicity.
Where [13] appears, read: measured here: cell density z-score.
Setting [14] is: measured here: nuclear c-Myc green intensity z-score.
Setting [15] is: measured here: nuclear pErk red intensity z-score, stronger effect = higher value.

Activity calls are given as the source filed them.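 The calls were made as follows, unless noted: active = NADPH fluorescence slope more negative than the mean of all samples by about 3 SD, 99.7% confidence; inactive = the rest.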

Sequence of Muscarinic acetylcholine receptor M4 (Homo sapiens) (P08173 whole entry, looked up): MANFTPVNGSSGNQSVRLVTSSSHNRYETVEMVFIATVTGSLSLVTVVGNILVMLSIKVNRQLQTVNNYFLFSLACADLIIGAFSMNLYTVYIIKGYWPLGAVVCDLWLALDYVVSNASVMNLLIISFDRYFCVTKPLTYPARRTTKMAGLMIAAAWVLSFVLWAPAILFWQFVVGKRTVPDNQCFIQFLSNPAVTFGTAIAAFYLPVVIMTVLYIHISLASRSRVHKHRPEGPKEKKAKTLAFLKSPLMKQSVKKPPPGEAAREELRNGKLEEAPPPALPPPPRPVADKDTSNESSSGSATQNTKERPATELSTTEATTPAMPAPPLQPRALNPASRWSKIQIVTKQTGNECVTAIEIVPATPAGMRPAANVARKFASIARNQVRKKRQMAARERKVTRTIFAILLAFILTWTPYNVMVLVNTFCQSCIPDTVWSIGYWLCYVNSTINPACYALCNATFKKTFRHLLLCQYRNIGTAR
Sequence of Dual specificity protein phosphatase 6 (Homo sapiens) (Q16828 whole entry, looked up): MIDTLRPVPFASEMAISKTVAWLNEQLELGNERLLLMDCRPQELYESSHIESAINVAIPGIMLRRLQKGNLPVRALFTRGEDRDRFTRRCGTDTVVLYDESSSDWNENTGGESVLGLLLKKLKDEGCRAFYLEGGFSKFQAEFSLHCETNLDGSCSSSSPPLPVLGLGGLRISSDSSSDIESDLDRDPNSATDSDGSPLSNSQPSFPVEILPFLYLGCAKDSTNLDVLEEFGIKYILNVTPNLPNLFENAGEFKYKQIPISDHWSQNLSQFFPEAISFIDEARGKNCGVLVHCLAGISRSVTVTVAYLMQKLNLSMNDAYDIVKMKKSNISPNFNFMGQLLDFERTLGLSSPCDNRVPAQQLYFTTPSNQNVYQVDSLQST
Sequence of Voltage-gated potassium channel subunit beta-2 (Rattus norvegicus) (P62483 whole entry, looked up): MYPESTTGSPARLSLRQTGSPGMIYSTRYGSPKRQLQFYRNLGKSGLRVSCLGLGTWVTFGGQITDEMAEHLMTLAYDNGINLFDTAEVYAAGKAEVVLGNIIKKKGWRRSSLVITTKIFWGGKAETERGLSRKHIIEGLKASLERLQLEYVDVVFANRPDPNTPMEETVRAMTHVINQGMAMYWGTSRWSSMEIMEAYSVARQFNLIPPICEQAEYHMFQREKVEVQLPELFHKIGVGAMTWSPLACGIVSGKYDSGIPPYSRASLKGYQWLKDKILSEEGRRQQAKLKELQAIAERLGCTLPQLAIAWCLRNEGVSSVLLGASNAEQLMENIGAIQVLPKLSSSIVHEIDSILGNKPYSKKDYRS

`CN(C)CCOC(c1ccccc1)c1ccccc1`: the inhibition in experiment [1] was -7% (inactive); in experiment [3] it was 5.42% (inactive); in experiment [7] it was 11.6% (inactive); in experiment [8] it was 38.5% (inactive). The nuclei count in [1] came to 124%. Moreover, the values for the z-score in experiment [2] (setting [13]), in experiment [2] (setting [14]) and in experiment [2] (setting [15]) were -0.686, 0.456 and 0.78, respectively. The fluorescence slope in experiment [4] is -0.465 (inactive). For the same compound, the NADPH fluorescence slope in [5] was -4.4e-05 (inactive). For the same compound, in experiment [6], the slope was 0.00555 (inactive).

For the compound `Cn1c(=O)oc2cc(S(=O)(=O)NCCC(=O)N3CCc4ccccc4C3)ccc21`, the fluorescence slope in [4] is -0.514 (inactive). Also, in experiment [5], the NADPH fluorescence slope is -9.1e-05 (inactive). Moreover, the slope in experiment [6] was 0.00621 (inactive). The inhibition in experiment [7] is 13.9% (inactive); in experiment [8] it was 18.7% (inactive).

Turning to `O=C(Oc1oc(-c2ccco2)nc1C=Nc1ccccc1)c1ccoc1`, the inhibition in experiment [1] is -72% (inactive); in [3], 15.1% (inactive); in [11], 8.33% (inactive). This compound had a nuclei count in [1] of 165%. Also, the z-score was 1.16 in experiment [2] (setting [13]), -0.161 in experiment [2] (setting [14]) and 0.106 in experiment [2] (setting [15]). Besides, the results for the fluorescence slope in [4] and in experiment [9] were -0.402 (inactive) and 0.00635 (inactive), respectively. The NADPH fluorescence slope in experiment [5] is -4.5e-05 (inactive). Moreover, the compound was called inactive in experiment [10].

On to `COc1ccc(C(=O)NCC(=O)n2nc(C)cc2C)cc1OC`, for which the inhibition was -38.7% (inactive) in experiment [1], 3.66% (inactive) in experiment [3] and -5.61% (inactive) in experiment [11]. For the same compound, the nuclei count in [1] was determined as 95.9%. The z-score in experiment [2] (setting [13]) was -0.145; in experiment [2] (setting [14]), 0.45; in experiment [2] (setting [15]), -1.73. In addition, the fluorescence slope in experiment [4] was -0.415 (inactive); in experiment [9], 0.00491 (inactive). For the same compound, the NADPH fluorescence slope in experiment [5] is -1.8e-05 (inactive). Besides, the compound was classed as inactive in [10].

For the compound `CCCN1Cc2cccc(C(=O)NCc3cccs3)c2C1=O`, the fluorescence slope in experiment [4] is -0.393 (inactive). The NADPH fluorescence slope in [5] was -4e-05 (inactive). The slope in [6] is 0.00508 (inactive). The call in [10] was inactive. Besides, the inhibition in experiment [7] is 3.53% (inactive); in [8] it was 2.96% (inactive).

Take `C1CCC2=NCCCN2CC1`: the inhibition of aggregation in experiment [12] was 7.9% (inactive). Also, the nuclei count in experiment [12] is 102%; in experiment [1], 99.2%. Also, the inhibition in experiment [1] is -40.2% (inactive); in [7] it was 10.9% (inactive); in [8] it was 20.9% (inactive). Besides, the fluorescence slope in experiment [4] is -0.37 (inactive). Further, in experiment [5], the NADPH fluorescence slope was 4.2e-05 (inactive). Moreover, the slope in experiment [6] was 0.00592 (inactive).

Take `Cn1c(=O)[nH]c2cc3ccccc3cc21`: the fluorescence slope in experiment [4] was -0.527 (inactive); in experiment [9], 0.00589 (inactive). Further, in [5], the NADPH fluorescence slope was -6.1e-05 (inactive). The inhibition is 4.54% (inactive) in [7] and 5.31% (inactive) in experiment [8].

On to `Cc1cccc(-n2ccnc2SCC(=O)Nc2cc(C)on2)c1`, for which the fluorescence slope in experiment [4] is -0.513 (inactive); in [9], 0.00505 (inactive). Also, the NADPH fluorescence slope in experiment [5] was 3.9e-06 (inactive). Further, the inhibition in experiment [7] is -19% (inactive); in experiment [8], -43.2% (inactive).

On to `Cc1ccccc1-c1nc(CS(=O)(=O)CC(=O)N(C)C2CCCCC2)c(C)o1`, for which the fluorescence slope in experiment [4] is -0.49 (inactive). Further, the NADPH fluorescence slope in experiment [5] is -3.4e-05 (inactive). The slope in experiment [6] was 0.00717 (inactive). Besides, the inhibition was -5.9% (inactive) in experiment [7] and -32.7% (inactive) in [8].

Turning to `CN1[C@@H]2CC(OC(=O)[C@H](CO)c3ccccc3)C[C@H]1[C@@H]1O[C@@H]12` (some centres not stated), the inhibition in experiment [1] was -56.4% (inactive); in experiment [3] it was 15.3% (inactive); in experiment [7], 2.34% (inactive); in experiment [8], 25.9% (inactive). Further, the nuclei count in experiment [1] came to 129%. The figures for the z-score in [2] (setting [13]), in [2] (setting [14]) and in [2] (setting [15]) were 0.18, -0.245 and -0.715, respectively. Also, the fluorescence slope in experiment [4] was -0.461 (inactive). The NADPH fluorescence slope in experiment [5] was -3e-05 (inactive). The slope in experiment [6] is 0.00551 (inactive).

As for `O=C(NCCC1=CCCCC1)C1CCN(S(=O)(=O)c2cccc3cccnc23)CC1`, the fluorescence slope in [4] is -0.494 (inactive). The NADPH fluorescence slope in experiment [5] was 2.4e-05 (inactive). In addition, the slope in experiment [6] is 0.00594 (inactive). The inhibition in experiment [7] was -7.21% (inactive); in experiment [8], -9.62% (inactive).

As for `CCn1cc(/C=N/O)c(C)n1`, the results for the inhibition in [1], in [3] and in [11] were -98.3% (inactive), 13.2% (inactive) and 17.2% (inactive), respectively. Moreover, in [1], the nuclei count came to 153%. For the same compound, the z-score in experiment [2] (setting [13]) was 1.83; in [2] (setting [14]), -0.528; in experiment [2] (setting [15]) it was -0.0353. Besides, the figures for the fluorescence slope in [4] and in experiment [9] were -0.345 (inactive) and 0.00667 (inactive), respectively. The NADPH fluorescence slope in experiment [5] is -3.9e-05 (inactive). Moreover, the result in [10] was inactive.

In the case of `Clc1ccc(-c2nnc3sc(-c4ccc(Br)o4)nn23)cc1`, the inhibition of aggregation in experiment [12] is 10.6% (inactive). Further, the nuclei count in experiment [12] stood at 97.9%; in experiment [1], 181%. In addition, the inhibition is -136% (inactive) in [1], 6.08% (inactive) in experiment [7] and -13% (inactive) in [8]. Further, the fluorescence slope in experiment [4] is -0.346 (inactive). The NADPH fluorescence slope in [5] was 2.1e-05 (inactive). Besides, in experiment [6], the slope was 0.0087 (inactive).

As to `O=C(NC1CCCCCC1)C1c2ccccc2C(=O)N1Cc1cccnc1` (configuration not stated), the fluorescence slope in experiment [4] was -0.575 (inactive). Further, the NADPH fluorescence slope in experiment [5] is 1.2e-05 (inactive). In experiment [6], the slope is 0.00527 (inactive). Moreover, the values for the inhibition in experiment [7] and in experiment [8] were 1.87% (inactive) and 17.1% (inactive), respectively.

In the case of `CC(=O)N1CCc2cc(S(=O)(=O)NCCC(=O)NC3CCCc4ccccc43)ccc21` (configuration not stated), in experiment [4], the fluorescence slope is -0.388 (inactive). Besides, in experiment [5], the NADPH fluorescence slope is -4e-05 (inactive). Besides, the slope in experiment [6] is 0.00543 (inactive). In addition, the compound was classed as inactive in [10]. Besides, the inhibition is -3.18% (inactive) in experiment [7] and -2.7% (inactive) in experiment [8].

As to `COc1ccc(CN2CC(C(=O)NCc3ccccn3)CC2=O)cc1` (configuration not stated), the fluorescence slope was -0.582 (inactive) in experiment [4] and 0.00691 (inactive) in experiment [9]. Besides, the NADPH fluorescence slope in experiment [5] was -2.5e-07 (inactive). Further, the inhibition in experiment [7] was 14.9% (inactive); in experiment [8] it was 23.4% (inactive).

As to `CCCOc1ccc(Cl)cc1CN1CCOCC1`, the inhibition in [1] was -21.7% (inactive); in experiment [3], 20.8% (inactive); in [11] it was 32.2% (inactive). For the same compound, the nuclei count in experiment [1] turned out to be 67.6%. Besides, the z-score in [2] (setting [13]) was 0.154; in [2] (setting [14]), -1.58; in experiment [2] (setting [15]), -0.239. For the same compound, the fluorescence slope in [4] was -0.499 (inactive); in experiment [9], 0.0115 (inactive). Moreover, the NADPH fluorescence slope in experiment [5] was -3e-05 (inactive). For the same compound, the outcome in experiment [10] was inactive.

For `CCOC(=O)c1ccc(CSc2ncn[nH]2)o1`, the results for the inhibition in experiment [1], in experiment [3] and in [11] were -61.8% (inactive), 17% (inactive) and 10.3% (inactive), respectively. In [1], this compound had a nuclei count of 156%. Besides, the z-score in experiment [2] (setting [13]) was 0.633; in experiment [2] (setting [14]), -0.893; in experiment [2] (setting [15]) it was -0.304. The fluorescence slope in [4] is -0.407 (inactive); in experiment [9] it was 0.00583 (inactive). Moreover, the NADPH fluorescence slope in experiment [5] was -3.4e-05 (inactive). In addition, the call in experiment [10] was inactive.
